According to PubChem BioAssay AID1159580 (chemical genetic matrix, 2015):
Values joined by “and” are separate entries in the source; they are usually repeats but may differ in a detail not shown here. Equal values may be shown once. Screen size: about 5,500 compounds; about 2,000 (36%) were called active. Another 18% or so got no clear call; they are omitted. No stated cut-off is given here; in the data, active means normalized growth mostly below about 0.91 (no sharp cut-off); inconclusive means no clear call, values can overlap the other calls; inactive means mostly above about 0.92. The list shows a part of the results.

Experiment: chemical genetic growth profiling, strain panel (AID 1159580);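 further: tested at 20 µM; growth read once vehicle control cultures reached saturation at 30 °C; 1 = growth at the plate median or of vehicle wells; lower values mean less growth of the strain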
Conditions: growth OD

Measured: normalized growth

O=C1N=C(O)CN1/N=C\c1ccc(-c2ccc([N+](=O)[O-])cc2)o1
inactive: S. cerevisiae deletion strains, locus YJR075W, strain HOC1, active compounds read low 1.03 and 0.99 | S. cerevisiae deletion strains, locus YKL009W, strain mrt4, active compounds read low 1.04 | S. cerevisiae deletion strains, locus YKL068W, active compounds read low 1.03 | S. cerevisiae deletion strains, locus YKL085W, strain MDH1 (second series), active compounds read low 1.02 | S. cerevisiae deletion strains, locus YKL085W, strain MDH1, active compounds read low 1.02 | S. cerevisiae deletion strains, locus YKL160W, strain elf1, active compounds read low 0.994 | S. cerevisiae deletion strains, locus YKL190W, strain CNB1, active compounds read low 1.02 | S. cerevisiae deletion strains, locus YKR001C, strain vps1, active compounds read low 1.03 | S. cerevisiae deletion strains, locus YKR026C, strain gcn3, active compounds read low 0.99 | S. cerevisiae deletion strains, locus YKR091W, strain srl3, active compounds read low 0.98 | S. cerevisiae deletion strains, locus YLL001W, strain dnm1, active compounds read low 1 | S. cerevisiae deletion strains, locus YLL026W, active compounds read low 0.997 | S. cerevisiae deletion strains, locus YLL041C, strain sdh2, active compounds read low 0.97 | S. cerevisiae deletion strains, locus YLR027C, strain aat2, active compounds read low 0.988 | S. cerevisiae deletion strains, locus YLR039C, strain RIC1, active compounds read low 1.05 | S. cerevisiae deletion strains, locus YLR058C, strain SHM2, active compounds read low 1.02 | S. cerevisiae deletion strains, locus YLR102C, strain apc9, active compounds read low 1.03 | S. cerevisiae deletion strains, locus YLR113W, strain HOG1, active compounds read low 1.02 | S. cerevisiae deletion strains, locus YLR221C, strain rsa3, active compounds read low 0.994 | S. cerevisiae deletion strains, locus YLR258W, strain gsy2, active compounds read low 0.994 | S. cerevisiae deletion strains, locus YLR262C, strain YPT6 (second series), active compounds read low 0.933 | S. cerevisiae deletion strains, locus YLR262C, strain YPT6, active compounds read low 1.05 | S. cerevisiae deletion strains, locus YLR268W, strain sec22, active compounds read low 1.01 | S. cerevisiae deletion strains, locus YLR320W, strain mms22, active compounds read low 0.966 | S. cerevisiae deletion strains, locus YLR330W, strain CHS5, active compounds read low 1.02 | S. cerevisiae deletion strains, locus YLR342W, strain FKS1 (second series), active compounds read low 1 | S. cerevisiae deletion strains, locus YLR342W, strain FKS1, active compounds read low 0.986 | S. cerevisiae deletion strains, locus YLR357W, strain rsc2, active compounds read low 0.931 | S. cerevisiae deletion strains, locus YLR370C, strain arc18, active compounds read low 0.985 | S. cerevisiae deletion strains, locus YLR371W, strain rom2, active compounds read low 1.02 | S. cerevisiae deletion strains, locus YLR384C, strain iki3, active compounds read low 0.974 | S. cerevisiae deletion strains, locus YLR418C, strain cdc73, active compounds read low 1.02 | S. cerevisiae deletion strains, locus YML016C, strain PPZ1, active compounds read low 1.02 | S. cerevisiae deletion strains, locus YML032C, strain rad52, active compounds read low 1.03 | S. cerevisiae deletion strains, locus YML120C, strain ndi1, active compounds read low 0.988 | S. cerevisiae deletion strains, locus YML124C, strain tub3, active compounds read low 1.03 | S. cerevisiae deletion strains, locus YMR058W, strain fet3, active compounds read low 0.972 | S. cerevisiae deletion strains, locus YMR078C, strain ctf18, active compounds read low 1.04 | S. cerevisiae deletion strains, locus YMR125W, strain sto1, active compounds read low 0.974 | S. cerevisiae deletion strains, locus YMR129W, active compounds read low 0.98 | S. cerevisiae deletion strains, locus YMR205C, strain PFK2, active compounds read low 0.996 | S. cerevisiae deletion strains, locus YMR223W, strain ubp8, active compounds read low 1.02 | S. cerevisiae deletion strains, locus YMR231W, strain pep5, active compounds read low 0.993 | S. cerevisiae deletion strains, locus YMR263W, strain SAP30, active compounds read low 1.02 and 0.999 | S. cerevisiae deletion strains, locus YMR307W, strain GAS1, active compounds read low 1.05 | S. cerevisiae deletion strains, locus YNL067W, strain RPL9B, active compounds read low 1.02 | S. cerevisiae deletion strains, locus YNL071W, strain lat1, active compounds read low 0.978 | S. cerevisiae deletion strains, locus YNL128W, strain TEP1, active compounds read low 1.04 and 1.01 | S. cerevisiae deletion strains, locus YNL153C, strain GIM3, active compounds read low 1.01 and 1.03 | S. cerevisiae deletion strains, locus YNL175C, strain NOP13, active compounds read low 1.01 | S. cerevisiae deletion strains, locus YNL183C, strain NPR1, active compounds read low 0.96 | S. cerevisiae deletion strains, locus YNL197C, strain WHI3, active compounds read low 1.03 | S. cerevisiae deletion strains, locus YNL209W, strain ssb2, active compounds read low 0.979 | S. cerevisiae deletion strains, locus YNL224C, strain SQS1, active compounds read low 0.998 | S. cerevisiae deletion strains, locus YNL233W, strain BNI4, active compounds read low 1.01 | S. cerevisiae deletion strains, locus YNL248C, strain rpa49, active compounds read low 0.974 | S. cerevisiae deletion strains, locus YNL250W, strain rad50, active compounds read low 1.06 | S. cerevisiae deletion strains, locus YNL271C, strain bni1, active compounds read low 1.02 | S. cerevisiae deletion strains, locus YNL298W, strain CLA4, active compounds read low 1.05 | S. cerevisiae deletion strains, locus YNL307C, strain MCK1, active compounds read low 1.02 | S. cerevisiae deletion strains, locus YNL322C, strain KRE1 (second series), active compounds read low 0.976 | S. cerevisiae deletion strains, locus YNL322C, strain KRE1, active compounds read low 1.03 and 0.967 | S. cerevisiae deletion strains, locus YNR049C, strain mso1, active compounds read low 0.988 | S. cerevisiae deletion strains, locus YNR052C, strain pop2, active compounds read low 1.03 | S. cerevisiae deletion strains, locus YOL006C, strain TOP1, active compounds read low 1.02 | S. cerevisiae deletion strains, locus YOL012C, strain htz1 0.991 | S. cerevisiae deletion strains, locus YOL147C, strain pex11, active compounds read low 1.03 | S. cerevisiae deletion strains, locus YOR001W, strain rrp6, active compounds read low 1.02 | S. cerevisiae deletion strains, locus YOR061W, strain CKA2, active compounds read low 1.02 | S. cerevisiae deletion strains, locus YOR069W, strain VPS5, active compounds read low 1.01 | S. cerevisiae deletion strains, locus YOR070C, strain gyp1, active compounds read low 0.996 | S. cerevisiae deletion strains, locus YOR080W, strain dia2, active compounds read low 0.989 | S. cerevisiae deletion strains, locus YOR083W, strain WHI5 (second series), active compounds read low 1.03 | S. cerevisiae deletion strains, locus YOR083W, strain WHI5, active compounds read low 0.977 | S. cerevisiae deletion strains, locus YOR106W, strain vam3, active compounds read low 0.972 | S. cerevisiae deletion strains, locus YOR136W, strain idh2, active compounds read low 1.03 | S. cerevisiae deletion strains, locus YOR144C, strain elg1, active compounds read low 1.03 | S. cerevisiae deletion strains, locus YOR184W, strain ser1, active compounds read low 1.04 | S. cerevisiae deletion strains, locus YOR231W, strain MKK1, active compounds read low 1.03 | S. cerevisiae deletion strains, locus YOR265W, strain rbl2, active compounds read low 0.986 | S. cerevisiae deletion strains, locus YOR270C, strain vph1, active compounds read low 0.911 | S. cerevisiae deletion strains, locus YOR290C, strain snf2, active compounds read low 0.961 | S. cerevisiae deletion strains, locus YOR316C, strain cot1, active compounds read low 1.02 | S. cerevisiae deletion strains, locus YPL051W, strain arl3, active compounds read low 0.999 | S. cerevisiae deletion strains, locus YPL055C, strain LGE1, active compounds read low 1.02 | S. cerevisiae deletion strains, locus YPL078C, strain atp4, active compounds read low 0.973 | S. cerevisiae deletion strains, locus YPL106C, strain sse1, active compounds read low 0.981 | S. cerevisiae deletion strains, locus YPL240C, strain hsp82, active compounds read low 0.993 | S. cerevisiae deletion strains, locus YPL241C, strain CIN2, active compounds read low 1.02 and 1 | S. cerevisiae deletion strains, locus YPL256C, strain CLN2, active compounds read low 1 | S. cerevisiae deletion strains, locus YPR119W, strain clb2, active compounds read low 1.02 | S. cerevisiae deletion strains, locus YPR141C, strain kar3, active compounds read low 1.04 | S. cerevisiae deletion strains, locus YPR163C, strain tif3, active compounds read low 1.03 | S. cerevisiae deletion strains, locus YPR167C, strain met16, active compounds read low 1.04 | S. cerevisiae deletion strains, strain wtn01, active compounds read low 1.03 | S. cerevisiae strains, strain wild type, active compounds read low 1.02
